# Screening data as filed in PubChem.
# An excerpt weighted towards active compounds, which were near 6.9% of everything screened.
# KB-V1 cytotox: qHTS assay for MDR1-selective chemotherapeutics: Primary screen using the drug-selected MDR subline cells KB-V1 | KB-V1 MDR cells viability, CellTiter-Glo, 72 h | Potency, µM (titrated, usually from 46.1 µM), actives largely listed as cytotoxic | actives 3.4% (n = 400,000); further: potency means the concentration at half of the fitted maximal effect; on the % scale 0 is the no-effect control and ±100 the full control effect; nearly all actives have a fitted effect of over 60% in size
#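 KB-V1 cells (P-gp-expressing MDR subline of KB-3-1) in phenol-red-free DMEM with 10% FBS were exposed to library compounds over a concentration series for 72 h at 37 degrees C. Viability read by CellTiter-Glo luminescence; concentration-effect curves fitted after normalization.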
# KB-3-1 cytotox: qHTS assay for MDR1-selective chemotherapeutics: Primary screen using the parental adenocarcinoma cell KB-3-1 | KB-3-1 viability, CellTiter-Glo ATP luminescence, 72 h | actives 1.4% (n = 400,000) | Potency, µM (doses to about 46.1 µM), most hits filed as cytotoxic; further: potency means the concentration at half of the fitted maximal effect; on the % scale 0 is the no-effect control and ±100 the full control effect; nearly all actives have a fitted effect of over 60% in size
#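 KB-3-1 parental drug-naive adenocarcinoma cells in DMEM/10% FBS, incubated 72 h at 37 C with pin-transferred compounds across a concentration series. Viability by CellTiter-Glo luminescence; concentration-response curves fitted after normalization.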
# SW480 rerep: A quantitative high throughput screen for small molecules that induce DNA re-replication in SW480 colon adenocarcinoma cells | SW480 DNA re-replication, Hoechst DNA content imaging, 48 h | Potency, µM (doses to about 46.1 µM), inactives show at the top dose re-replication activation, most hits filed as activators | actives 1.8% (n = 340,000); further: potency means the concentration at half of the fitted maximal effect; % of control where 0% means no effect; nearly all actives have a fitted effect of over 55% in size
#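 Per well, 250 cells were exposed to pinned compound for 48 hr. Nuclear DNA was visualised with Hoechst (40 min, 37 C) and total object intensity recorded by fluorescence scanning.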
# ASM inhibitor: Inhibitors of Secretory Acid Sphingomyelinase (S-ASM): qHTS | actives 0.006% (n = 340,000) | Sphingomyelin phosphodiesterase (Homo sapiens), P17405 | placental ASM, HMU-PC fluorogenic substrate, 60 min | Potency, µM (highest dose often 57.5 µM), for inactives: at the top dose activity change, negative = inhibition, actives largely listed as inhibitors; further: potency means the concentration at half of the fitted maximal effect
# Target sequence (P17405 47-631 limits assumed): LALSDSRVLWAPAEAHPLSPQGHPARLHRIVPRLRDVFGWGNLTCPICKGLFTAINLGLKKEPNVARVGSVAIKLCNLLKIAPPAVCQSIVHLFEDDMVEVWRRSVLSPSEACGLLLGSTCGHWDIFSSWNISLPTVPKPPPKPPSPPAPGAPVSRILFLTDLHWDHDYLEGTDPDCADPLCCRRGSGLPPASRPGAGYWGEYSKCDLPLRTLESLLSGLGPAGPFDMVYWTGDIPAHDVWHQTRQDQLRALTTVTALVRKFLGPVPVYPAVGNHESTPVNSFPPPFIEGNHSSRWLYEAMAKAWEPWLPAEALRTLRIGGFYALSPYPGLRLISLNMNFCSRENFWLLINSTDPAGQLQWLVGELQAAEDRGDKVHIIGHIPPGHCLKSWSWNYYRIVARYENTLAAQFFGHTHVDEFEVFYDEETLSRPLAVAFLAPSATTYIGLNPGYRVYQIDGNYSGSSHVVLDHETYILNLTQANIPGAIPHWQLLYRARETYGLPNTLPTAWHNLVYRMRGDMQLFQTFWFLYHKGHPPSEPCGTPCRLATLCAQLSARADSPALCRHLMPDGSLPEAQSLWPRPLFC
#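 HMU-PC0 cleavage (9 uM final) by human placental ASM, 60 min at 37 °C following 10 min compound exposure at RT; stopped at pH 10, fluorescence Ex 386/Em 447 nm.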
# MCF10A rereplic: A quantitative high throughput screen for small molecules that induce DNA re-replication in MCF 10a normal breast cells; MCF 10A DNA re-replication, Hoechst nuclear intensity, 48 h; Potency, µM (doses to about 46.1 µM), without a hit: at the top dose activity, positive = re-replication, most hits filed as activators; actives 2.9% (n = 350,000); further: potency means the concentration at half of the fitted maximal effect; % of control where 0% means no effect; nearly all actives have a fitted effect of over 50% in size
# Giardia kill: Small Molecules that selectively kill Giardia lamblia: qHTS; Giardia lamblia trophozoite viability; activity change, % at 7.66 µM, hits read low; actives 0.15% (n = 340,000); in the data active means activity change below about -80%; inconclusive means between about -30% and that limit;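 further: parasites exposed to compound for two days anaerobically before the ATP read; on the % scale 0 is the no-effect control and ±100 the full control effect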
#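 Compounds were tested on trophozoites seeded at 100 cells/well and held 48 hrs at 37 deg C anaerobically. An ATP-based luminescent kit measured the remaining live cells.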
# Numbers without * were called inactive; i = inactive; ? = inconclusive; . = no result given. Unless noted, the call rests on the fitted dose curve; in most records, active means well fitted curve in the direction sought with a large enough effect; inconclusive means small, poorly fitted or top-dose-only effect, or another doubt; inactive means no such curve, though single readings can be large; an effect the other way counts as inactive or inconclusive.
SMILES,KB-V1 cytotox,KB-3-1 cytotox,SW480 rerep,ASM inhibitor,MCF10A rereplic,Giardia kill
Cc1ccc(SCc2cc(=O)[nH]c(Nc3nc(C)c4ccccc4n3)n2)cc1,9.2µM*,i,-5%,-1%,8%,15
CC(C)CC(=O)Nc1ccc2nn(-c3ccccc3)nc2c1,16µM*,i,14%,14%,11%,-4
Cc1ccc(NC(=O)c2ccc(CN3CCc4ccccc4C3)cc2)cc1,4.1µM*,i,-2%,2%,?,10
O=[N+]([O-])c1ccccc1C=NNC(=S)NN=Cc1ccccc1[N+](=O)[O-],?,?,21µM*,-9%,18µM*,-12
CCOC(=O)C1C(C(=O)OC)=C(c2ccc(OC)cc2)c2ccc(OC)cc2N1S(=O)(=O)C(F)(F)F (configuration not stated),i,i,?,1%,2%,-16
N=c1n(CCN2CCOCC2)c2ccccc2n1CC(=O)c1ccc(Cl)c(Cl)c1,?,?,?,-23%,?,0
CCOCC(=O)NC1CCc2cc(OC)c(OC)c(OC)c2-c2ccc(SC)c(=O)cc21 (configuration not stated),?,0.0058µM*,0.052µM*,-6%,?,2
COc1ccc(C)cc1C1=CC(=O)C[C@H](c2ccc(F)cc2)C1,i,i,3%,6%,?,34
CN(C)S(=O)(=O)c1cccc(NC(=O)c2cncc(Br)c2)c1,15µM*,i,-12%,0%,?,3
O=C(Nc1ccc(Cl)cc1C(F)(F)F)c1cc(S(=O)(=O)NCc2ccccc2)ccc1F,i,i,.,.,.,.
Cc1cc2nn(-c3ccccc3)nc2cc1NC(=O)COc1ccc(Cl)cc1,i,i,.,.,.,.
Cc1cccn2c(=O)c3cc(C(=O)NCCN4CCOCC4)n(C)c3nc12,?,i,?,i,?,3
Nc1nc(-c2ccc3c(c2)CCC(=O)N3)cs1,3.7µM*,5.2µM*,-2%,36%,6%,24
COc1ccc(CCNC(=O)Cn2c(C)c3cnn(-c4ccccc4)c(=O)c3c2C)cc1OC,i,i,.,.,.,.
O=[N+]([O-])c1ccc(Sc2ccc(Cl)c(Cl)c2)nc1,?,i,17%,-8%,15µM*,-7
O=c1n(-c2ccccc2)c(=O)n2n1CCCC2,i,i,16µM*,5%,?,-3
CCOc1ccc(NS(=O)(=O)c2ccc(NC(=S)NC(=O)CC(C)C)cc2)cc1,?,i,?,-21%,?,5
Cc1ccccc1-c1nn(-c2ccc(F)cc2F)cc1CNCCCN(C)C,i,i,?,16%,?,29
CCc1ccccc1Nc1nn2c(=O)c3ccc(C(=O)NCCC4=CCCCC4)cc3nc2s1,i,i,.,.,.,.
Cc1cccc(-c2noc(-c3ccc(N4CCN(C)CC4)c([N+](=O)[O-])c3)n2)c1,i,18µM*,.,.,.,.
Cc1ccc(OCC(=O)Nc2cccc(-c3nc4ccccc4s3)c2)cc1,i,i,.,.,.,.
CC1(C)Cc2ccccc2-c2nnc(SCC(=O)Nc3ccc4c(c3)OCO4)n21,4.1µM*,i,1%,-3%,6%,-17
CCC12CN3CC(CC)(CN(C1)C3c1ccc([N+](=O)[O-])o1)C2=O (configuration not stated),i,i,-2%,1%,-14%,-86*
CC1(C(=O)NCc2ccccc2Br)CCN1Cc1c(F)cccc1F (configuration not stated),?,i,.,.,.,.
COc1ccccc1CCNc1ncnc2nc[nH]c12,i,?,.,.,.,7
Cc1ccc(-c2nnc(-c3ccccc3)c(N3CCOCC3)n2)cc1,5.8µM*,?,?,-1%,?,-12
